Reference: PubChem BioAssay AID1159580 (chemical genetic matrix, 2015)
Out of some 5,500 compounds screened, about 2,000 (36%) were called active. Roughly 18% stayed inconclusive and do not appear here. Cut-off read from the data, not from the text of the source: active = normalized growth mostly below about 0.91 (no sharp cut-off); inconclusive = no clear call, values can overlap the other calls; inactive = mostly above about 0.92. The list shows a part of the results.

Assay: chemical genetic growth profiling, strain panel (AID 1159580);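 note: tested at 20 µM; growth read once vehicle control cultures reached saturation at 30 °C; 1 = growth at the plate median or of vehicle wells; lower values mean less growth of the strain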
Details: S. cerevisiae deletion strains, growth OD

Measured: normalized growth

N/C(=N/OC(=O)c1ccccc1Cl)c1ccc2nonc2c1
active: locus YHR030C, strain SLT2, hits give low values 0.825
inactive: locus YAR019C, strain CDC15, hits give low values 0.967 | locus YBL105C, strain PKC1, hits give low values 0.963 | locus YBR135W, strain CKS1, hits give low values 0.962 | locus YBR136W, strain MEC1, hits give low values 0.966 | locus YBR160W, strain CDC28, hits give low values 0.959 | locus YDL017W, strain CDC7, hits give low values 0.968 | locus YDL028C, strain MPS1, hits give low values 0.964 | locus YDL101C, strain DUN1, hits give low values 0.977 | locus YDL108W, strain KIN28, hits give low values 0.973 | locus YDL132W, strain cdc53, hits give low values 0.958 | locus YDL214C, strain PRR2, hits give low values 0.978 | locus YDR052C, strain DBF4, hits give low values 0.976 | locus YDR054C, strain cdc34, hits give low values 0.95 | locus YDR226W, strain ADK1, hits give low values 0.975 | locus YDR477W, strain SNF1, hits give low values 0.989 | locus YER123W, strain YCK3, hits give low values 0.977 | locus YER133W, strain GLC7, hits give low values 0.961 | locus YFL009W, strain cdc4, hits give low values 0.965 | locus YFL029C, strain CAK1, hits give low values 0.963 | locus YFR003C, strain YPI1, hits give low values 0.972 | locus YFR019W, strain FAB1, hits give low values 0.956 | locus YFR028C, strain CDC14, hits give low values 0.977 | locus YGR040W, strain KSS1, hits give low values 0.976 | locus YGR052W, strain FMP48, hits give low values 1.05 | locus YGR092W, strain DBF2, hits give low values 0.847 | locus YHR079C, strain IRE1, hits give low values 0.963 | locus YHR082C, strain KSP1, hits give low values 1.01 | locus YHR205W, strain SCH9, hits give low values 0.971 | locus YIL147C, strain SLN1, hits give low values 0.96 | locus YJL095W, strain BCK1, hits give low values 0.904 | locus YJL128C, strain PBS2, hits give low values 0.985 | locus YJL157C, strain FAR1, hits give low values 0.977 | locus YJR016C, strain ILV3, hits give low values 0.966 | locus YJR066W, strain TOR1 (second series), hits give low values 0.915 | locus YJR066W, strain TOR1, hits give low values 0.947 | locus YKL048C, strain ELM1, hits give low values 0.985 | locus YKL067W, strain YNK1, hits give low values 0.986 | locus YKL101W, strain HSL1, hits give low values 0.991 | locus YKL193C, strain SDS22, hits give low values 0.965 | locus YKL203C, strain TOR2, hits give low values 1.01 | locus YLR113W, strain HOG1, hits give low values 0.96 | locus YLR133W, strain CKI1, hits give low values 0.994 | locus YLR403W, strain SFP1, hits give low values 0.96 | locus YML070W, strain DAK1, hits give low values 0.99 | locus YMR001C, strain CDC5, hits give low values 0.97 | locus YMR205C, strain PFK2 (second series), hits give low values 0.984 | locus YMR277W, strain FCP1, hits give low values 0.963 | locus YNL006W, strain LST8, hits give low values 0.974 | locus YNL020C, strain ARK1, hits give low values 0.98 | locus YNL161W, strain CBK1, hits give low values 0.973 | locus YNL183C, strain NPR1, hits give low values 0.955 | locus YNL207W, strain RIO2, hits give low values 0.964 | locus YNL222W, strain SSU72, hits give low values 0.968 | locus YNL307C, strain MCK1 (second series), hits give low values 0.982 | locus YOL078W, strain AVO1, hits give low values 0.972 | locus YOL136C, strain PFK27, hits give low values 0.983 | locus YOR061W, strain CKA2, hits give low values 0.985 | locus YOR119C, strain RIO1, hits give low values 1.07 | locus YOR231W, strain MKK1, hits give low values 0.96 | locus YOR329C, strain SCD5, hits give low values 0.97 | locus YPL031C, strain PHO85, hits give low values 0.966 | locus YPL153C, strain RAD53, hits give low values 0.959 | locus YPL204W, strain HRR25, hits give low values 0.95 | locus YPL209C, strain IPL1, hits give low values 0.968 | locus YPL256C, strain CLN2, hits give low values 0.963 | locus YPR025C, strain CCL1, hits give low values 0.962 | locus YPR106W, strain ISR1, hits give low values 0.981 | locus YPR111W, strain DBF20, hits give low values 0.974 | strain NNK1, hits give low values 0.98 | strain TSCII, hits give low values 0.962
